Sampled rows, rich in hits. Any-hit rate of the full collection: about 1.8%.
KLF5 inhibitor: KLF5 expression inhibitors, primary screen, DLD-1 cells, luminescence | DLD-1 KLF5 promoter-luciferase reporter | inhibition, % at 5 µM | 290,000 tested, 0.23% active | AID 1700, 2009;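 active = inhibition above a per-plate limit of that plate's mean compound inhibition plus 3 SD, cut at about 60% in these data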;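 also: higher means less KLF5 promoter-driven luciferase light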
Ba/F3 V617F tox: reduced viability of JAK2V617F-dependent Ba/F3 cells, primary screen, JAK2V617F inhibitor project, cell-based, Ba/F3 EpoR-JAK2V617F, luminescence. ATP luminescence. inhibition, % at 5.6 µM. 220,000 tested, 1.1% active. AID 1446, 2008;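 active = inhibition above the campaign mean plus 3 SD over all tested compounds, cut at about 24% in these data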;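 also: cytokine-independent growth of Ba/F3 cells driven by EpoR plus mutant JAK2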
BaF3 tox: parental Ba/F3 cell viability inhibition, counter-screen for JAK2V617F inhibitor project, murine pro-B, CellTiter-Glo luminescence; CellTiter-Glo ATP luminescence; inhibition, % at 5.6 µM; 220,000 tested, 1.1% active;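 active = inhibition above a per-campaign cutoff, the mean inhibition of all tested compounds plus 3 SD, cut at about 27% in these data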
IEC-6 cytotox: cytotoxicity in IEC-6 intestinal epithelial cells, primary screen, cytotoxicity control for KLF5 inhibitor project, cell-based, luminescence; 290,000 tested, 0.78% active; AID 1825, 2009; IEC-6 cytotoxicity, luminescence viability; inhibition, % at 5 µM; in the data active = inhibition above about 22%
APP transl inh: inhibitors of APP translation via 5'UTR reporter, primary screen, APP 5'UTR luciferase, SH-SY5Y cells; inhibition, % at 2 µM; 190,000 tested, 0.82% active; SH-SY5Y APP 5'UTR-luciferase reporter, luminescence;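 active = inhibition above a set limit, derived from the sample mean plus 3 SD, cut at about 45% in these data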
Each line names hits and unclear results; the compound was inactive in the other large screens.

COC(=O)c1cccc(NC(=O)/C=C/c2cccc([N+](=O)[O-])c2)c1	none
CCOC(=O)C1=NNC2(c3ccc(C)cc3)C(=O)N(c3ccc(Cl)cc3)C(=O)C12 (stereo not drawn)	none
CCN(CC)c1ccc(/C=N/Nc2nc(C)cc(=O)[nH]2)c(O)c1	APP transl inh 85.1
COc1ccc(-c2cc(-c3ccc(C)cc3)n[nH]2)c(O)c1	none (no result: Ba/F3 V617F tox, BaF3 tox, APP transl inh)
CC/C(=N\NC(=O)c1ccncc1)C12CC3CC(CC(C3)C1)C2	APP transl inh 52
N=c1n(Cc2ccccc2)c2ccccc2n1CC(O)COc1ccc(Cl)cc1Cl (stereo not drawn)	none
Cc1nn2c(NCCN3CCOCC3)c3c(nc2c1-c1ccccc1)CCCC3	none (no result: APP transl inh)
COc1ccc(NC(=O)Cc2ccc(Cl)c(Cl)c2)cn1	none
CCOc1cccc(-c2c(C(=O)N/N=C(\C)c3ccccn3)nnn2-c2nonc2N)c1	IEC-6 cytotox 52 (no result: Ba/F3 V617F tox, BaF3 tox, APP transl inh)
Nc1cc2c3c(cccc3c1)C(=O)N(CCN1CCCC1)C2=O	Ba/F3 V617F tox 97, BaF3 tox 83, IEC-6 cytotox 62 (no result: APP transl inh)
CC(NC(=O)Cn1ncc(Cl)c(Cl)c1=O)C12CC3CC(CC(C3)C1)C2 (stereo not drawn)	Ba/F3 V617F tox 63, BaF3 tox 75, IEC-6 cytotox 25, APP transl inh 96
C/C(=N\NC(=O)C1CCCN(S(=O)(=O)c2ccccc2)C1)c1ccccn1 (stereo not drawn)	APP transl inh 46
Cc1ccccc1C(=O)NC(CC(C)C)C(=O)Nc1cccc(S(=O)(=O)N(C)C)c1 (stereo not drawn)	BaF3 tox 42
O=C(COC(=O)c1ccc(S(=O)(=O)N2CCCC2)cc1)Nc1cccnc1Cl	none
CC(=O)c1ccc(NC(=S)N(CCCN(C)C)Cc2ccccc2)cc1	none (no result: APP transl inh)
CCc1ccc(NC(=O)C2CCN(S(=O)(=O)c3ccc4[nH]c(=O)ccc4c3)CC2)cc1	none (no result: Ba/F3 V617F tox, BaF3 tox, APP transl inh)
O=C(/C=C/c1ccco1)Nc1ccc(-c2nc3ccccc3[nH]2)cc1	APP transl inh 86
COc1ccc(C2=NOC(C(=O)NCc3ccccn3)C2)cc1OC (stereo not drawn)	none
COc1ccccc1N1CCN(C(=O)c2ccc(S(=O)(=O)N3CCCCCC3)cc2)CC1	BaF3 tox 94
Cc1cccc(NC(=S)N/N=C/c2cccc(O)c2)c1C	Ba/F3 V617F tox 78, BaF3 tox 51 (no result: APP transl inh)
COC(=O)c1ccc(NC(=O)c2snnc2-c2ccccc2)cc1	none
O=C(COc1cccc(NC(=O)c2cccc([N+](=O)[O-])c2)c1)c1ccc(F)cc1	none (no result: APP transl inh)
CCC(=O)N/C(N)=N/c1nc(C)c2cc(C)c(C)cc2n1	Ba/F3 V617F tox 38, BaF3 tox 53 (no result: APP transl inh)
O=C(Cn1cnc([N+](=O)[O-])n1)NCCO	none
CCCOC(c1ccccc1)(c1ccc(C(F)(F)F)cc1)C(Oc1nc(C)cc(C)n1)C(=O)O (stereo not drawn)	KLF5 inhibitor 70 (no result: Ba/F3 V617F tox, BaF3 tox, APP transl inh)
CCSc1nnc(NC(=O)c2ccccn2)s1	IEC-6 cytotox 47
COc1ccc(C(O)P(=O)(OCC(C)C)c2ccc(N(C)C)cc2)c(OC)c1 (stereo not drawn)	none (no result: Ba/F3 V617F tox, BaF3 tox, APP transl inh)
COc1ccccc1-c1cc(C(F)(F)F)nc(S(C)(=O)=O)n1	none
Cc1cccc(/C=N/NC(=O)c2ccc(NC(=O)c3cccc(Cl)c3)cc2)n1	none (no result: Ba/F3 V617F tox, BaF3 tox, APP transl inh)
Cc1ccc2c(c1)C(=O)C(=O)N2CCOc1ccccc1	Ba/F3 V617F tox 92, BaF3 tox 87, IEC-6 cytotox 91, APP transl inh 79
Cc1csc(SCC(=O)NCc2ccccc2)n1	none
O=S(=O)(c1ccc2ccccc2c1)N1CCN(C(=S)Nc2ccc(F)cc2)CC1	BaF3 tox 35
Cc1ccc(S(=O)(=O)NCc2ccncc2)cc1	Ba/F3 V617F tox 36.8, BaF3 tox 47.3
CC12CCC(=O)N1C(C(=O)Nc1cc(S(=O)(=O)N3CCCCCC3)ccc1OCC(F)(F)F)CS2 (stereo not drawn)	none (no result: Ba/F3 V617F tox, BaF3 tox, APP transl inh)
O=C(CSc1nnc(NC(=O)C2CC2)s1)Nc1ccc(F)cc1F	none (no result: Ba/F3 V617F tox, BaF3 tox, APP transl inh)
C#CC[N+]1(CC#Cc2cccc3ccccc23)CCOCC1	Ba/F3 V617F tox 81, BaF3 tox 50
C/C(=N\NC(=O)c1cccc(Br)c1)c1ccccn1	none (no result: Ba/F3 V617F tox, BaF3 tox, APP transl inh)
Cc1cccc(CCN(C(=O)c2csnn2)C(C(=O)NC2CCCC2)c2ccco2)c1 (stereo not drawn)	none (no result: Ba/F3 V617F tox, BaF3 tox, APP transl inh)
CCCN(CCC)S(=O)(=O)c1ccc(NC(=O)COc2ccccc2)cc1	none
C=CCOc1c(Br)cc(/C=N/Nc2ccc(C(=O)O)cc2)cc1OCC	IEC-6 cytotox 39
Cc1nn(CC(=O)NNC(=O)c2ccccc2F)c([N+](=O)[O-])c1Br	none (no result: APP transl inh)
C(#Cc1ccccc1)C[N+]1(CC#Cc2cccc3ccccc23)CCCC1	Ba/F3 V617F tox 97, BaF3 tox 81
CCOc1ccc(OCc2ccc(C(=O)N/N=C(\C)c3ccccn3)cc2)cc1	APP transl inh 78
CCc1ccccc1NC(=O)CN(C)C(=O)Cn1ncc(Cl)c(Cl)c1=O	APP transl inh 97
Cn1c(=O)[nH]c(=O)c2c1nc(CN1CCN(c3cccc(Cl)c3)CC1)n2CCCc1ccccc1	none
COc1ccc(-c2noc(CCCC(=O)O)n2)cc1	APP transl inh 56
CCOc1ccc(S(=O)(=O)NC2CCCCC2C)cc1 (stereo not drawn)	none (no result: Ba/F3 V617F tox, BaF3 tox, APP transl inh)
O=C(Nc1nc2c(Br)cc(Br)cc2c(=O)s1)C1CCC1	none (no result: APP transl inh)
CCN1CCN(C(=O)CCc2ccc(S(=O)(=O)NCCc3ccccc3)cc2)CC1	APP transl inh 55.6
C=CC[n+]1c(-c2ccc(C)cc2)csc1Nc1ccc(NC(C)=O)cc1	APP transl inh 50
O=C1N/C(=C/c2ccc(N3CCOCC3)o2)C(=O)N1c1ccccc1	APP transl inh 54.0
CCOc1ccccc1/C=N/NC(=O)c1cccc(S(=O)(=O)N2CCOCC2)c1	none
O=C(Nc1cccs1)Nc1c(F)c(F)c(F)c(F)c1F	Ba/F3 V617F tox 43, BaF3 tox 52
Cc1ccc(-c2cn(-c3ccc(OC(F)F)cc3)c3[n+]2CCCCC3)cc1	Ba/F3 V617F tox 78, BaF3 tox 73 (no result: APP transl inh)
CC1=CC(=C2C(=O)c3ccccc3C2=O)C=C(C)O1	none
COc1ccc(N/C=C/C(=O)c2ccc(OC)c(OC)c2)cc1	none (no result: APP transl inh)
CC(C)(C)NC(=O)CSc1nnc(NC(=O)c2ccccc2Cl)s1	APP transl inh 46
CC(=O)Nc1ccc(S(=O)(=O)NCc2ccncc2)cc1	Ba/F3 V617F tox 32.0, BaF3 tox 37.0
O=C(CSc1ccccc1)Nc1ccc2c(c1)OCCO2	none (no result: Ba/F3 V617F tox, BaF3 tox, APP transl inh)
NS(=O)(=O)c1ccc(CCNC(=O)NC2(C(F)(F)F)Oc3ccccc3O2)cc1	Ba/F3 V617F tox 57, BaF3 tox 39
COc1cc2c(c(OC)c1OC)C(=O)CC2	none (no result: APP transl inh)
COc1ccc(-c2c(C)nn3c(N4CCC(C(=O)NCCN(C)C)CC4)cc(C)nc23)cc1OC	none
O=S1(=O)CCC(NC(=S)NC2CCS(=O)(=O)C2)C1 (stereo not drawn)	Ba/F3 V617F tox 52, BaF3 tox 39
CN(C)c1cc[n+](CC(=O)c2ccc(OC(F)F)cc2)cc1	Ba/F3 V617F tox 40, BaF3 tox 47 (no result: APP transl inh)
Nc1ccn([C@@H]2O[C@H](CO)[C@@H](O)C2O)c(=O)n1 (stereo partly drawn)	Ba/F3 V617F tox 74.8, BaF3 tox 72.0, IEC-6 cytotox 92.8 (no result: APP transl inh)
O=C(CSc1nnc(COc2cccc3cccnc23)o1)N1CCc2ccccc21	BaF3 tox 94.4
